This is part of a sample that, as a whole, favours compounds with a hit. Of some 79,000 tested, about 15% had one in any assay. A number with no mark means an inactive call. Calls of active or inactive are those of the source. Cut-off read from the data, not from the text of the source: active = growth inhibition above about 70%; inactive = the rest.

A short description of assay [1]: NCI Yeast Anticancer Drug Screen. Data for the rad50 strain (AID 155).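 Note: 0% = growth of vehicle-only cultures of the same strain.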 To be noted: S. cerevisiae rad50 strain growth inhibition, stronger effect = higher value. The procedure, abridged: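 Cells are treated with compound, grown, and their growth is then scored against vehicle-only cultures of the same repair-deficient yeast strain.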
Assay [2] can be described thus: NCI Yeast Anticancer Drug Screen. Data for the sgs1 mgt1 strain (AID 161).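 Note: 0% = growth of cultures given vehicle only.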 To be noted: S. cerevisiae sgs1 mgt1 strain, stronger effect = higher value. The gist of the method:
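Read-out: growth inhibition vs vehicle controls. Cells: mutant yeast strain deficient in DNA damage repair.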

The nature of assay [3]: NCI Yeast Anticancer Drug Screen. Data for the cln2 rad14 strain (AID 165).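 Note: 0% = growth equal to vehicle treated cultures.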 To be noted: S. cerevisiae cln2 rad14 strain, stronger effect = higher value. The procedure, abridged: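 Growth of compound-exposed yeast (cln2 rad14 genotype) measured and expressed as inhibition relative to vehicle.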
A short description of assay [4]: NCI Yeast Anticancer Drug Screen. Data for the bub3 strain (AID 167). The conditions noted are these: S. cerevisiae bub3 mutant strain, stronger effect = higher value. The gist of the method: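 Part of a panel of yeast mutants defective in DNA damage repair or cell cycle regulation. Each strain is grown with compound, and inhibition is calculated relative to solvent-treated cultures.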

Assay [5] is described as follows: NCI Yeast Anticancer Drug Screen. Data for the mlh1 rad18 strain (AID 175). The conditions noted are these: S. cerevisiae mlh1 rad18 strain growth inhibition, stronger effect = higher value. The procedure, abridged:
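In this whole-cell yeast screen, a strain with altered DNA damage repair is challenged with compound, and its growth is measured against matched vehicle-treated controls.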

The nature of assay [6]: NCI Yeast Anticancer Drug Screen. Data for the mec2-1 strain (AID 157). To be noted: S. cerevisiae mec2-1 strain, stronger effect = higher value. The gist of the method:
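Test agents were screened against the mec2-1 yeast strain, with defined DNA repair or cell cycle alteration. Growth was scored as inhibition against vehicle-only controls.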

The mark [7] stands for this setting: at 5.0 µM (retest, dose inferred, filed as 0.5).
The mark [8] stands for this setting: at 50.0 µM (retest, dose inferred, filed as 5.0).

With `CC(C)(C)C(=O)/C=C/c1ccc2ccccc2n1`, the growth inhibition in assay [1] (setting [7]) is -135%; in assay [1] (setting [8]) it was -119%; in assay [1] (at 50.0 µM) it was 44.4%; in assay [2] (setting [7]), -62%; in assay [2] (setting [8]), -35%; in assay [2] (at 50.0 µM), 34.5%. For the same molecule, the growth inhibition in assay [3] (setting [7]) was -66%; in assay [3] (setting [8]) it was -75%; in assay [3] (at 50.0 µM), 8.6%; in assay [4] (setting [7]), -67%; in assay [4] (setting [8]), -73%; in assay [4] (at 50.0 µM), 34.1%. The growth inhibition was -126% in assay [5] (setting [7]), -120% in assay [5] (setting [8]) and 77.8% (active) in assay [5] (at 50.0 µM).

With `CCN(CC)CCN1C(=O)c2c(c3c4cccc(Cl)c4n(C4OC(CO)C(OC)C(O)C4O)c3c3[nH]c4c(Cl)cccc4c23)C1=O` (stereo not given), the growth inhibition is 88% (active) in assay [1] (setting [7]); 97% (active) in assay [1] (setting [8]); 84% (active) in assay [1] (at 50.0 µM); 21% in assay [2] (setting [7]); 96% (active) in assay [2] (setting [8]); 90.5% (active) in assay [2] (at 50.0 µM). Moreover, the growth inhibition in assay [3] (setting [7]) is 67%; in assay [3] (setting [8]), 90% (active); in assay [3] (at 50.0 µM), 89.5% (active); in assay [4] (setting [7]) it was 43%; in assay [4] (setting [8]), 97% (active); in assay [4] (at 50.0 µM), 89.2% (active). The values for the growth inhibition in assay [5] (setting [7]), in assay [5] (setting [8]) and in assay [5] (at 50.0 µM) were 76% (active), 97% (active) and 91% (active), respectively.

On to `CC12CC(Br)(Br)C(=O)C3C1CCCC32`, for which the growth inhibition in assay [6] (setting [7]) was 48%; in assay [6] (setting [8]), 60%; in assay [6] (at 50.0 µM) it was 41%; in assay [2] (setting [7]), 37%; in assay [2] (setting [8]), -38%; in assay [2] (at 50.0 µM), 86.8% (active). Besides, the growth inhibition in assay [3] (setting [7]) was 49%; in assay [3] (setting [8]) it was 35%; in assay [3] (at 50.0 µM), 75.7% (active); in assay [4] (setting [7]), 74% (active); in assay [4] (setting [8]), 59%; in assay [4] (at 50.0 µM) it was 87% (active). Moreover, the figures for the growth inhibition in assay [5] (setting [7]), in assay [5] (setting [8]) and in assay [5] (at 50.0 µM) were 74% (active), 79% (active) and 87% (active), respectively.

With `Oc1c(Cl)c2ccccc2c2ccccc12`, the growth inhibition in assay [1] (setting [7]) is -2%; in assay [1] (setting [8]) it was 59%; in assay [1] (at 50.0 µM), 98.6% (active); in assay [6] (setting [7]), 56%; in assay [6] (setting [8]), 48%; in assay [6] (at 50.0 µM), 99.2% (active). For the same molecule, the growth inhibition in assay [3] (setting [7]) is -1%; in assay [3] (setting [8]) it was 24%; in assay [3] (at 50.0 µM), 98.5% (active); in assay [4] (setting [7]), 37%; in assay [4] (setting [8]), 76% (active); in assay [4] (at 50.0 µM), 93.5% (active). Moreover, the growth inhibition was 8% in assay [5] (setting [7]), 44% in assay [5] (setting [8]) and 98.7% (active) in assay [5] (at 50.0 µM).

As to `O=C1c2cc3c(cc2CC1Br)CCC3` (stereo not given), the growth inhibition is 99% (active) in assay [1] (setting [7]); 99% (active) in assay [1] (setting [8]); 79.5% (active) in assay [1] (at 50.0 µM); 99% (active) in assay [6] (setting [7]); 100% (active) in assay [6] (setting [8]); 87% (active) in assay [6] (at 50.0 µM). Besides, the growth inhibition in assay [3] (setting [7]) was 98% (active); in assay [3] (setting [8]) it was 99% (active); in assay [3] (at 50.0 µM), 90.2% (active); in assay [4] (setting [7]), 99% (active); in assay [4] (setting [8]), 99% (active); in assay [4] (at 50.0 µM) it was 89.5% (active). Besides, the values for the growth inhibition in assay [5] (setting [7]), in assay [5] (setting [8]) and in assay [5] (at 50.0 µM) were 99% (active), 99% (active) and 92.4% (active), respectively.

For `COC1C=COC2(C)Oc3c(C)c(O)c4c(O)c(c(C5SCCS5)c(O)c4c3C2=O)NC(=O)C(C)=C/C=C\C(C)C2OC(C)(C)OC(C2C)C(C)C(OC(C)=O)C1C` (stereo not given), the growth inhibition in assay [1] (setting [7]) is 5%; in assay [1] (setting [8]) it was 83% (active); in assay [1] (at 50.0 µM), 86.7% (active); in assay [2] (setting [7]), -2%; in assay [2] (setting [8]), 36%; in assay [2] (at 50.0 µM) it was 90.8% (active). The growth inhibition in assay [3] (setting [7]) was 20%; in assay [3] (setting [8]), 93% (active); in assay [3] (at 50.0 µM), 90.3% (active); in assay [4] (setting [7]), 5%; in assay [4] (setting [8]), 95% (active); in assay [4] (at 50.0 µM), 83.8% (active). Further, the growth inhibition in assay [5] (setting [7]) is 9%; in assay [5] (setting [8]), 92% (active); in assay [5] (at 50.0 µM), 87.8% (active).

On to `O=C(/C=C/c1cccc(Cl)c1)c1ccccc1`, for which the growth inhibition in assay [6] (setting [7]) was -9%; in assay [6] (setting [8]), 99% (active); in assay [6] (at 50.0 µM) it was 95.5% (active); in assay [2] (setting [7]), 7%; in assay [2] (setting [8]), 99% (active); in assay [2] (at 50.0 µM), 98% (active). In addition, the growth inhibition in assay [3] (setting [7]) is 5%; in assay [3] (setting [8]), 52%; in assay [3] (at 50.0 µM), 12.9%; in assay [4] (setting [7]), -30%; in assay [4] (setting [8]), 98% (active); in assay [4] (at 50.0 µM), 95.2% (active). Also, the figures for the growth inhibition in assay [5] (setting [7]), in assay [5] (setting [8]) and in assay [5] (at 50.0 µM) were 10%, 96% (active) and 99.4% (active), respectively.

For `CCOc1ncc(Cl)c(OCC)n1`, the growth inhibition in assay [1] (setting [7]) is 3%; in assay [1] (setting [8]) it was -5%; in assay [1] (at 50.0 µM) it was -25.4%; in assay [2] (setting [7]), -1%; in assay [2] (setting [8]), -6%; in assay [2] (at 50.0 µM) it was -28.2%. Further, the growth inhibition was -7% in assay [3] (setting [7]); 2% in assay [3] (setting [8]); -21.3% in assay [3] (at 50.0 µM); 1% in assay [4] (setting [7]); -3% in assay [4] (setting [8]); -12.7% in assay [4] (at 50.0 µM). In addition, the growth inhibition is 2% in assay [5] (setting [7]), -5% in assay [5] (setting [8]) and -18.1% in assay [5] (at 50.0 µM).

For `N#CC1=CN=C2C=CC=C3N=C(C(Cl)(Cl)Cl)N=C1N32`, the growth inhibition in assay [6] (setting [7]) was 7%; in assay [6] (setting [8]), 97% (active); in assay [6] (at 50.0 µM), 39.3%; in assay [2] (setting [7]), 28%; in assay [2] (setting [8]), 97% (active); in assay [2] (at 50.0 µM) it was 87.2% (active). Further, the growth inhibition is 2% in assay [3] (setting [7]); 91% (active) in assay [3] (setting [8]); 14.8% in assay [3] (at 50.0 µM); -1% in assay [4] (setting [7]); 89% (active) in assay [4] (setting [8]); 20.3% in assay [4] (at 50.0 µM). For the same molecule, the growth inhibition is 25% in assay [5] (setting [7]), 95% (active) in assay [5] (setting [8]) and 76.8% (active) in assay [5] (at 50.0 µM).

Values taken from PubChem BioAssay (NCI).
